Screening data from PubChem BioAssay.
PAFAH2 inh: PAFAH2 (human) inhibition. Q99487. recombinant PAFAH2, FP-rhodamine activity probe, fluorescence polarization. inhibition, % at 3.39 µM. 340,000 tested, 0.99% active;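 active = inhibition above the mean over all tested compounds plus 3 SD, cut at about 30% in these data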;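 also: inhibitors block probe labeling of enzyme so polarization drops; 0% = enzyme with DMSO and 100% = wells lacking PAFAH2 protein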
ZTA counter: counter-screen for EBNA-1 inhibitors: inhibitors of Epstein-Barr virus ZTA; P03206; ZTA-DNA binding, fluorescence polarization; inhibition, % at 11 µM; 320,000 tested, 0.15% active; AID 2234; in the data active = inhibition above about 33%
pPAFAH FP inh: pPAFAH (human) enzyme inhibition; Q13093; recombinant pPAFAH, FP-rhodamine probe fluorescence polarization; inhibition, % at 3.39 µM; 330,000 tested, 1.5% active; AID 463082;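 active = inhibition above the mean inhibition across the screen plus 3 SD, cut at about 25% in these data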;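 also: inhibitors block binding of the rhodamine activity-based probe so polarization drops; 0% = enzyme with DMSO and 100% = wells lacking pPAFAH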
Target sequence (Q13093 whole entry, looked up): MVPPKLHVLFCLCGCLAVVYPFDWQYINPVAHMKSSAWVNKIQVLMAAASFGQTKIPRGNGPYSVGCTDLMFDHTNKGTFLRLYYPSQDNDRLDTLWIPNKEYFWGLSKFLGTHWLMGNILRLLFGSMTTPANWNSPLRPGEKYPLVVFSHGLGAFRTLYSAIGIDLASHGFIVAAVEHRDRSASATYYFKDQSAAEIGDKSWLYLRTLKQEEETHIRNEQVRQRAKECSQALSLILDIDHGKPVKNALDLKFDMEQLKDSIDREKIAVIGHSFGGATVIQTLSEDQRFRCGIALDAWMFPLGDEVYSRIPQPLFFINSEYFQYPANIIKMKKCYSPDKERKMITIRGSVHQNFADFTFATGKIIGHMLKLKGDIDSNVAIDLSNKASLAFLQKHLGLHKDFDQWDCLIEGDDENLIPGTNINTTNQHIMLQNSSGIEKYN
PAFAH1B3 FP inh: inhibitors of human PAFAH1B3 | inhibition, % at 3.39 µM | AID 492972 | Q15102 | recombinant PAFAH1B3, FP-rhodamine probe, fluorescence polarization | 340,000 tested, 0.28% active;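 active = inhibition above the screen-wide average of all tested compounds plus 3 SD, cut at about 25% in these data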;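 also: 0% = enzyme with DMSO only and 100% = wells lacking PAFAH1B3 protein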
Target sequence (Q15102 whole entry, looked up): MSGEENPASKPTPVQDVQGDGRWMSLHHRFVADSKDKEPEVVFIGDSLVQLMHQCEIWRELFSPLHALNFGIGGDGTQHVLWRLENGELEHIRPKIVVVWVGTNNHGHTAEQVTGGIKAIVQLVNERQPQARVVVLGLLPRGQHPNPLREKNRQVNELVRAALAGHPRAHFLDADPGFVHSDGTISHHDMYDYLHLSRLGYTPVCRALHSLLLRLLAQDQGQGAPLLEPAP
PAFAH1B2 inh: inhibitors of human PAFAH1B2. 340,000 tested, 1.2% active. AID 492953. inhibition, % at 3.39 µM. recombinant PAFAH1B2, FP-rhodamine activity probe, fluorescence polarization;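 active = inhibition above the mean of all tested compounds plus 3 SD, cut at about 24% in these data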;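 also: 0% = enzyme with DMSO and 100% = wells lacking PAFAH1B2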
EBNA-1 inhibitor: blocks EBNA-1 binding to DNA; EBNA-1 DNA binding, fluorescence polarization; 300,000 tested, 0.34% active; inhibition, % at 14.8 µM; in the data active = inhibition above about 28%
The depositor's hits bear a star. A selection: hits, their analogues and other compounds. The true share with any hit is near 2.9%.

What do the screens show for `COc1ccc(NC(=O)Nc2nc(C)cc(C)n2)c(OC)c1`?
PAFAH2 inh: -0.4; ZTA counter: 5.6; pPAFAH FP inh: 1.1; PAFAH1B3 FP inh: 6.3; PAFAH1B2 inh: 1.9; EBNA-1 inhibitor: -6.0

Results for CCN1C(=O)N/C(=C/c2cc(C)n(Cc3ccccc3)c2C)C1=O ?
PAFAH2 inh: 2.5; ZTA counter: 14.3; pPAFAH FP inh: 7.5; PAFAH1B3 FP inh: -7.5; PAFAH1B2 inh: 82.4*; EBNA-1 inhibitor: -6.7

What do the screens show for `O=c1ccc(-c2ccc(S(=O)(=O)Nc3ccc(F)cc3)s2)n[nH]1`?
PAFAH2 inh: -0.9; ZTA counter: -14.9; pPAFAH FP inh: 23.0; PAFAH1B3 FP inh: 3.5; PAFAH1B2 inh: 5.4; EBNA-1 inhibitor: -18.6

How did CC/C(=N\OC(=O)c1ccc(OC(C)C)cc1)c1ccc(C)cc1 do in these assays?
PAFAH2 inh: 9.3; ZTA counter: -12.4; pPAFAH FP inh: 28.9*; PAFAH1B3 FP inh: 0.3; PAFAH1B2 inh: 1.3; EBNA-1 inhibitor: 1.9

How did CCCCn1c(N)c(N(CC(C)C)C(=O)c2ccc(S(=O)(=O)N3CCC(C)CC3)cc2)c(=O)[nH]c1=O do in these assays?
PAFAH2 inh: -1.0; ZTA counter: 4.9; pPAFAH FP inh: 31.9*; PAFAH1B3 FP inh: 2.3; PAFAH1B2 inh: 1.3; EBNA-1 inhibitor: -12.2

How did O=C(NCC(c1ccco1)N1CCCCC1)c1ccc(S(=O)(=O)Nc2ccccc2)cc1 (configuration not stated) do in these assays?
PAFAH2 inh: 0.2; ZTA counter: 5.8; pPAFAH FP inh: 30.4*; PAFAH1B3 FP inh: 2.4; PAFAH1B2 inh: 1.0; EBNA-1 inhibitor: -6.7

What do the screens show for `COc1ccc(CN2CN(S(=O)(=O)c3ccccc3)c3nc4ccccc4nc32)cc1`?
PAFAH2 inh: 2.3; ZTA counter: -3.3; pPAFAH FP inh: 8.0; PAFAH1B3 FP inh: -0.7; PAFAH1B2 inh: 1.8; EBNA-1 inhibitor: 10.4

What do the screens show for `CCS(=O)(=O)c1ccc(O)c(NC(=O)COc2ccc(Br)cc2)c1`?
PAFAH2 inh: 79.9*; ZTA counter: 0.7; pPAFAH FP inh: 5.4; PAFAH1B3 FP inh: 3.3; PAFAH1B2 inh: 33.9*; EBNA-1 inhibitor: -5.6

What do the screens show for `CCOC(=O)C1CCN(C(=O)COC(=O)CSc2ccc([N+](=O)[O-])cc2)CC1`?
PAFAH2 inh: 0.1; ZTA counter: 2.7; pPAFAH FP inh: 31.5*; PAFAH1B3 FP inh: 4.9; PAFAH1B2 inh: 9.3; EBNA-1 inhibitor: 5.8

How did Cc1ccc(N2CCN(/N=C/c3ccncc3)CC2)cc1 do in these assays?
PAFAH2 inh: -1.6; ZTA counter: 1.8; pPAFAH FP inh: 6.1; PAFAH1B3 FP inh: 1.9; PAFAH1B2 inh: 2.7; EBNA-1 inhibitor: 5.7

What do the screens show for `CCC(C)(C)C1CCC2(CC1)NC(=O)N(CC(=O)N1CCN(C(=O)c3ccco3)CC1)C2=O` (configuration not stated)?
PAFAH2 inh: 0.2; ZTA counter: 18.7; pPAFAH FP inh: 1.7; PAFAH1B3 FP inh: 1.9; PAFAH1B2 inh: 24.7*

What do the screens show for `Cc1n[nH]c(C)c1S(=O)(=O)N1CCC(C(=O)Nc2cccc(F)c2)CC1`?
PAFAH2 inh: 1.0; ZTA counter: -2.1; pPAFAH FP inh: 0.9; PAFAH1B3 FP inh: 5.8; PAFAH1B2 inh: -7.1; EBNA-1 inhibitor: -7.9

Results for Cc1ccc(S(=O)(=O)c2c(N)n(-c3ccccc3)c3nc4ccccc4nc23)cc1 ?
PAFAH2 inh: -7.0; ZTA counter: 3.6; pPAFAH FP inh: -2.4; PAFAH1B3 FP inh: -1.8; PAFAH1B2 inh: -3.3; EBNA-1 inhibitor: 3.9

What do the screens show for `CC(C)(C)c1ccc(C(=O)n2cnc3ccccc32)cc1`?
PAFAH2 inh: 5.2; ZTA counter: 6.5; pPAFAH FP inh: 0.2; PAFAH1B3 FP inh: 1.1; PAFAH1B2 inh: 8.6; EBNA-1 inhibitor: -0.6

Results for CCC(C)(C)C1CCC2(CC1)NC(=O)N(CC(=O)NCCc1ccc(OC)c(OC)c1)C2=O (configuration not stated) ?
PAFAH2 inh: 1.0; ZTA counter: 5.8; pPAFAH FP inh: 1.4; PAFAH1B3 FP inh: -0.8; PAFAH1B2 inh: 25.4*

What do the screens show for `COc1ccc(Cl)cc1NC(=O)CN(C)C(=O)c1n[nH]c2ccccc12`?
PAFAH2 inh: 10.8; ZTA counter: -3.4; pPAFAH FP inh: 0.5; PAFAH1B3 FP inh: 4.1; PAFAH1B2 inh: -1.5; EBNA-1 inhibitor: 3.1

What do the screens show for `CC(c1ccncc1)C(C)c1ccncc1` (configuration not stated)?
PAFAH2 inh: 6.1; ZTA counter: -7.5; pPAFAH FP inh: 5.0; PAFAH1B3 FP inh: 6.5; PAFAH1B2 inh: 6.3; EBNA-1 inhibitor: -3.4

What do the screens show for `O=C(CSc1nccn1-c1ccccc1)N1CCc2ccccc21`?
PAFAH2 inh: -2.5; ZTA counter: -1.5; pPAFAH FP inh: 2.8; PAFAH1B3 FP inh: 3.7; PAFAH1B2 inh: -2.1; EBNA-1 inhibitor: -5.1

Results for CN(C)c1ccc(N=Cc2nc(-c3ccccc3)oc2O)cc1 ?
PAFAH2 inh: 22.3; ZTA counter: 4.2; pPAFAH FP inh: 6.3; PAFAH1B3 FP inh: 10.6; PAFAH1B2 inh: 13.8; EBNA-1 inhibitor: 3.4

Results for CC(C)(C)C1c2[nH]c3ccccc3c2CCN1Cc1cccc(OCCO)c1 (configuration not stated) ?
PAFAH2 inh: 3.0; ZTA counter: -7.2; pPAFAH FP inh: 1.7; PAFAH1B3 FP inh: 4.4; PAFAH1B2 inh: 5.9; EBNA-1 inhibitor: 2.1

How did Brc1ccc(CSc2nnc3ccccn23)cc1 do in these assays?
PAFAH2 inh: 1.8; ZTA counter: -3.3; pPAFAH FP inh: 0.2; PAFAH1B3 FP inh: 2.3; PAFAH1B2 inh: 29.7*; EBNA-1 inhibitor: 4.2

Results for C[C@@H]1CN([C@H](C)CO)C(=O)c2cc(NS(=O)(=O)c3ccc(F)cc3)ccc2O[C@@H]1CN(C)Cc1ccc(Cl)c(Cl)c1 ?
PAFAH2 inh: 10.0; pPAFAH FP inh: 29.3*; PAFAH1B3 FP inh: 6.8; PAFAH1B2 inh: 24.6*

How did N#CC1(NC(=O)COC(=O)c2nc(Cl)ccc2Cl)CCCCC1 do in these assays?
PAFAH2 inh: 6.5; ZTA counter: 19.0; pPAFAH FP inh: 8.2; PAFAH1B3 FP inh: 9.5; PAFAH1B2 inh: 11.2; EBNA-1 inhibitor: 5.4

Results for CC1=C(C(=O)OC2CCC(C)CC2)C(c2ccc(O)c([N+](=O)[O-])c2)NC(=O)N1 (configuration not stated) ?
PAFAH2 inh: 8.3; ZTA counter: -4.0; pPAFAH FP inh: 0.8; PAFAH1B3 FP inh: 5.7; PAFAH1B2 inh: 15.0; EBNA-1 inhibitor: -11.5

What do the screens show for `O=C(Nc1cccc(C(=O)N2CCN(c3ccccc3)CC2)c1)c1ccco1`?
PAFAH2 inh: 2.6; ZTA counter: 6.1; pPAFAH FP inh: -9.5; PAFAH1B3 FP inh: -0.6; PAFAH1B2 inh: -2.7; EBNA-1 inhibitor: 0.6

Results for COc1ccc2[nH]c3c(c2c1)CCN1C(=O)C(CC(=O)NC/C=C(\C)CCC=C(C)C)C[C@H](C(=O)N(C(C)C)C(C)C)[C@@]31C (some centres not stated) ?
PAFAH2 inh: 6.6; pPAFAH FP inh: 25.5*; PAFAH1B3 FP inh: 6.8; PAFAH1B2 inh: 4.5

Results for O=C(COC(=O)CCC1CCCC1)Nc1ccccc1OC(F)F ?
PAFAH2 inh: 4.8; ZTA counter: 15.0; pPAFAH FP inh: 29.3*; PAFAH1B3 FP inh: 1.6; PAFAH1B2 inh: 3.2; EBNA-1 inhibitor: 1.2

How did O=C1NCCOC(=O)[C@@H](Cc2ccc(F)cc2)C/C=C\C[C@@H]1CC(=O)N(CCO)Cc1ccccc1 do in these assays?
PAFAH2 inh: -0.8; pPAFAH FP inh: 4.4; PAFAH1B3 FP inh: 1.2; PAFAH1B2 inh: 26.4*

Results for CC(=O)Oc1ccc2c(=O)c(Oc3ccccc3)coc2c1OC(C)=O ?
PAFAH2 inh: 46.1*; ZTA counter: -1.9; pPAFAH FP inh: 31.1*; PAFAH1B3 FP inh: -0.8; PAFAH1B2 inh: -1.3; EBNA-1 inhibitor: -7.0
